Experimental data taken from PubChem BioAssay (EPA / NIEHS).
Where “and” joins values, the source holds several entries; their conditions need not be identical. Equal entries are not always repeated. Results filed as inconclusive are left out. A structure can be active in one record and inactive in another. Calls of active or inactive are those of the source. Rule for the calls, unless noted: active = hit-call score of the fitted dose curve at least 0.9, where 1 is the maximum; inconclusive = response in the unintended direction; inactive = score below 0.9.

What was measured:
[1] = target: Cellular tumor antigen p53 (Homo sapiens) (UniProt P04637); assay: TOX21_p53_BLA_p4_ratio: Tox21 HCT-116 p53 Agonism Beta-lactamase Assay, Ratio, Phase 4 (AID 2283601)
Sequence of Cellular tumor antigen p53 (Homo sapiens) (P04637 whole entry, looked up): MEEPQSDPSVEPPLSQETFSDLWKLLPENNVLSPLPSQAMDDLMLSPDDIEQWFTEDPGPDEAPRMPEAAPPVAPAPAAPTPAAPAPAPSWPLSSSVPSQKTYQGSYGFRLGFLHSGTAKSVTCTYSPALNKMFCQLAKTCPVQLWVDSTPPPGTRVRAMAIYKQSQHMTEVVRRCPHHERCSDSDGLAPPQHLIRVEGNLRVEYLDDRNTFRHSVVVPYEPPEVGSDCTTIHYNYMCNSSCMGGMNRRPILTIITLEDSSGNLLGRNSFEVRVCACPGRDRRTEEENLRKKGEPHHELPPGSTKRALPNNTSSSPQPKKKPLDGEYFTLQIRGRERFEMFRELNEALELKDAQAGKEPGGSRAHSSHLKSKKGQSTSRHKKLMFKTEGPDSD
Method in brief: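 Signal is the blue/green (460nm/530nm) ratio of cleaved versus uncleaved CCF4-AM substrate, read after 2 h substrate loading. Cells were HCT116 carrying the p53-responsive beta-lactamase reporter, dosed 16 h at 37C, 5% CO2; CellTiter-Glo measured in parallel.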

[2] = Tanguay_ZF_120hpf_MORT_legacy: (Legacy) Oregon State University Tanguay Lab 120 Hour Post-fertilization zebrafish Assay for Mortality (AID 2283633);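 for AC50: fitted as increase in binary mortality versus DMSO negative control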
Method in brief: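 Mortality endpoint from a multiplexed whole-embryo zebrafish screen. Dechorionated wild-type embryos received compound at 6 hpf and remained under static exposure at 28C until 120 hpf, with death noted as a present/absent call.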

[3] = Tanguay_ZF_120hpf_AXIS_legacy: (Legacy) Oregon State University Tanguay Lab 120 Hour Post-fertilization zebrafish Assay for Body Axis Malformation (AID 2283635)
Method in brief: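 Static 6–120 hpf chemical exposure of dechorionated wild-type 5D zebrafish, one per well at 28C; morphology endpoint scored binary at 120 hpf relative to DMSO control.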

[4] = Tanguay_ZF_120hpf_EYE_legacy: (Legacy) Oregon State University Tanguay Lab 120 Hour Post-fertilization zebrafish Assay for Eye Malformation (AID 2283636);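 note: binary presence or absence of eye malformation scored by brightfield in 120 hpf larvae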
Method in brief: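 Binary brightfield scoring of eye defects at 120 hpf after static exposure from 6 hpf of single pronase-dechorionated wild-type embryos (28C, 0.64% DMSO). Non-mortality endpoints omitted where embryos died; fit vs DMSO.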

[5] = Tanguay_ZF_120hpf_SNOU_legacy: (Legacy) Oregon State University Tanguay Lab 120 Hour Post-fertilization zebrafish Assay for Snout Malformation (AID 2283637)
Method in brief: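 Binary snout-malformation call at 120 hpf in wild-type 5D embryos, chorion removed by pronase, under static exposure from 6 hpf at 28C (0.64% DMSO). Embryos dying by 24 or 120 hpf excluded.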

[6] = Tanguay_ZF_120hpf_JAW_legacy: (Legacy) Oregon State University Tanguay Lab 120 Hour Post-fertilization zebrafish Assay for Jaw Malformation (AID 2283638)
Method in brief: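 Static waterborne exposure of dechorionated wild-type (Tropical 5D) zebrafish from 6 to 120 hpf at 28C, 0.64% DMSO vehicle; 5uM trimethyltin chloride served as positive control. Jaw morphology recorded as binary at 120 hpf.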

[7] = Tanguay_ZF_120hpf_OTIC_legacy: (Legacy) Oregon State University Tanguay Lab 120 Hour Post-fertilization zebrafish Assay for Otic Vesicle Malformation (AID 2283639)
Method in brief: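 Binary scoring of otic vesicle defects at 120 hpf in zebrafish (Tropical 5D) held under static exposure at 28C, sealed and shaded, with final DMSO 0.64%. Embryos dying by 24 or 120 hpf excluded; fitted positively against DMSO.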

[8] = Tanguay_ZF_120hpf_PE_legacy: (Legacy) Oregon State University Tanguay Lab 120 Hour Post-fertilization zebrafish Assay for Pericardial Edema (AID 2283640)
Method in brief: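 Read-out is the presence or absence of pericardial edema at 120 hpf under brightfield, with gain of signal fitted against DMSO controls. Larvae (5D wild-type) were statically exposed at 28C with 0.64% final DMSO.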

[9] = Tanguay_ZF_120hpf_BRAI_legacy: (Legacy) Oregon State University Tanguay Lab 120 Hour Post-fertilization zebrafish Assay for Brain Malformation (AID 2283641)
Method in brief: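 Brain malformation in Tropical 5D zebrafish was recorded as a binary endpoint after static compound exposure from early development to 120 hpf at 28C. Activity was analysed against DMSO as negative control.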

[10] = Tanguay_ZF_120hpf_SOMI_legacy: (Legacy) Oregon State University Tanguay Lab 120 Hour Post-fertilization zebrafish Assay for Somite Malformation (AID 2283647)
Method in brief: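 5D WT zebrafish; chorion removed 4 hpf; 1 embryo/well from 6 hpf; static exposure to 120 hpf, 28C, 0.64% DMSO final. Endpoint: somite malformation, binary, brightfield. Mortality excluded.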

[11] = Tanguay_ZF_120hpf_PFIN_legacy: (Legacy) Oregon State University Tanguay Lab 120 Hour Post-fertilization zebrafish Assay for Pectoral Fin Malformation (AID 2283648);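 note: each larva judged yes or no for fin defect by brightfield with dead larvae skipped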
Method in brief: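 Pectoral fin malformation was recorded as a binary endpoint at 120 hpf in wild-type Tropical 5D larvae, which had been dechorionated and exposed statically from 6 hpf at 28C in 0.64% DMSO. Dead embryos were excluded.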

[12] = Tanguay_ZF_120hpf_CFIN_legacy: (Legacy) Oregon State University Tanguay Lab 120 Hour Post-fertilization zebrafish Assay for Caudal Fin Malformation (AID 2283649)
Method in brief: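 Embryos were collected from Tropical 5D wild-type adults and dechorionated at 4 hpf. At 6 hpf each was exposed, one per well, at 0.64% DMSO and 28C. At 120 hpf fin morphology was scored; dead embryos were excluded.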

[13] = Tanguay_ZF_120hpf_PIG_legacy: (Legacy) Oregon State University Tanguay Lab 120 Hour Post-fertilization zebrafish Assay for Pigmentation Malformation (AID 2283650)
Method in brief: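 Pigment malformation recorded as a binary call at 120 hpf in zebrafish (Tropical 5D) exposed singly from 6 hpf after pronase dechorionation. Static, sealed, 28C exposure, 0.64% DMSO; mortality excludes scoring; positive-direction fit against DMSO.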

[14] = Tanguay_ZF_120hpf_CIRC_legacy: (Legacy) Oregon State University Tanguay Lab 120 Hour Post-fertilization zebrafish Assay for Circulatory Malformation (AID 2283651)
Method in brief: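 Binary circulatory malformation call at 120 hpf by brightfield imaging of zebrafish larvae; chorion removed at 4 hpf, static exposure from 6 hpf in sealed dark plates at 28C, final DMSO 0.64%; non-mortality endpoints skipped if embryo died.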

[15] = Tanguay_ZF_120hpf_SWIM_legacy: (Legacy) Oregon State University Tanguay Lab 120 Hour Post-fertilization zebrafish Assay for Swim Bladder Malformation (AID 2283654);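 note: swim bladder malformation in each larva scored yes or no under brightfield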
Method in brief: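 Scoring is binary for swim bladder defects at 120 hpf, by brightfield inspection of zebrafish larvae. Embryos were exposed singly from 6 hpf after pronase dechorionation, at 28C with 0.64% DMSO; mortality excluded scoring.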

[16] = Tanguay_ZF_120hpf_TRUN_legacy: (Legacy) Oregon State University Tanguay Lab 120 Hour Post-fertilization zebrafish Assay for Truncated Body (AID 2283655)
Method in brief: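 5D wild-type larvae; pronase dechorionation; static exposure 6→120 hpf, 28C; DMSO 0.64% final; 5uM trimethyltin chloride positive control. Readout: presence/absence of truncated body, analyzed relative to DMSO.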

[17] = target: Cellular tumor antigen p53 (Homo sapiens) (UniProt P04637); assay: TOX21_p53_BLA_p5_ratio: Tox21 HCT-116 p53 Agonism Beta-lactamase Assay, Ratio, Phase 5 (AID 2283599)
Method in brief: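 Beta-lactamase reporter ratio (blue 460 nm over green 530 nm, 405 nm excitation) after 2 h CCF4-AM loading, in HCT-116 cells exposed 16 h at 37 C to compounds pinned at 217-fold dilution. Increases relative to DMSO baseline scored.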

[18] = TOX21_p53_BLA_p5_viability: Viability Assessment in the Tox21 HCT-116 p53 Agonism Beta-lactamase Assay, Phase 5 (AID 2283600)
Method in brief: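 Viability is taken from cellular ATP content, measured by luciferase luminescence in the same wells after the beta-lactamase ratio read. Cells are seeded at 4000 per well and exposed to DMSO-dissolved compounds, diluted 217-fold, for 16 h.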

[19] = read-out: kallikrein-3 (KLK3), KLK3 (gene 354); assay: LTEA_HepaRG_KLK3: Life Technologies and Expression Analysis (LTEA) Assay for kallikrein-3 (KLK3) using HepaRG (AID 2283652; active = hit-call score of the fitted dose curve at least 0.9, where 1 is the maximum; inactive = score below 0.9); conditions: mRNA level, 48 h; actives raise or lower the signal
Method in brief: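 KLK3 transcript levels were measured by TaqMan qRT-PCR with normalisation to three housekeeping genes. HepaRG cultures received chemicals for 48 h at up to 100 uM (half-log, 8 points, 0.5% DMSO vehicle), fitted in both directions against DMSO.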

[20] = read-out: solute carrier (SLC22A6), SLC22A6 (gene 9356); assay: LTEA_HepaRG_SLC22A6: Life Technologies and Expression Analysis (LTEA) Assay for solute carrier (SLC22A6) using HepaRG (AID 2283653; active = hit-call score of the fitted dose curve at least 0.9, where 1 is the maximum; inactive = score below 0.9); conditions: mRNA level, 48 h; actives raise or lower the signal
Method in brief: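 This endpoint tracks SLC22A6 mRNA induction or suppression in human HepaRG cultures after 48 h dosing, concentrations reaching 100 uM. Values derive from bidirectional fitting against DMSO controls.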

Measured: AC50

C#CCO
inactive: [1]

N#Cc1cccnc1
not listed: [1] | [16] | [17] | [18] | [19] | [20]
inactive: all other assays above

O=NN1CCCCCC1
inactive: [1]

COc1ccccc1N
inactive: [2] | [3] | [4] | [5] | [6] | [9] | [11] | [13] | [14] | [15]

CC(C)(C)c1ccccc1O
not listed: [1] | [17] | [18] | [19] | [20]
inactive: all other assays above

O=C(Nc1ccc(Br)cc1)c1cc(Br)cc(Br)c1O
inactive: [1]
active: [17] 1.11 µM and 782 nM and 7.78 µM | [1] 1.11 µM and 589 nM

CCCCS(=O)(=O)Cl
inactive: [18]

C=CCc1ccccc1O
inactive: [17] | [1]

CCOP(=S)(OCC)OP(=S)(OCC)OCC
inactive: [17] | [1]

O=C(O)C1(c2ccc3c(c2)OC[C@H](Cc2ccc(-c4ccccc4)cc2)[C@H]3O)CCCC1
not listed: [1] | [6] | [11] | [12] | [17] | [18] | [19] | [20]
inactive: all other assays above

Oc1c(Cl)cc(Cl)cc1Cl
active: [2] 24.9 µM
not listed: [1] | [9] | [17] | [18] | [19] | [20]
inactive: all other assays above

N#CCCC(Br)(C#N)CBr (stereo unspecified)
inactive: [1]

O=C(N[C@H]1CN2CCC1CC2)c1ccc2c(c1)OCCO2
not listed: [1] | [17] | [18] | [19] | [20]
inactive: all other assays above

CC(C)=CC1C(C(=O)OCc2cccc(Oc3ccccc3)c2)C1(C)C (stereo unspecified)
inactive: [18] | [1]

Cc1cc(C)cc(C)c1
not listed: [1] | [10] | [17] | [18]
inactive: all other assays above

C=CC(=O)NC(C)(C)CC(C)=O
inactive: [18]

O=c1[nH]c2ccccc2n1C1CCN(CCCC(c2ccc(F)cc2)c2ccc(F)cc2)CC1
active: [17] 84.6 µM and 43.2 µM | [1] 19.8 µM
inactive: [1]

CC(C)CP(=S)(S)CC(C)C
inactive: [18] | [1]

Clc1cccc(Cl)c1
not listed: [1] | [9] | [12] | [13] | [17] | [18] | [19] | [20]
inactive: all other assays above

O=C(O)c1cc(I)cc(I)c1I
inactive: [1]

OCCN(CCO)CCO
not listed: [1] | [17] | [18] | [19] | [20]
inactive: all other assays above

CCN(CCO)CCO
inactive: [18] | [1]

Oc1cc(Cl)c(Cl)cc1Cl
active: [2] 24.9 µM
not listed: [1] | [17] | [18] | [19] | [20]
inactive: all other assays above

Nc1nc(N)nc(Cl)n1
inactive: [18] | [1]

CCCCCCCCCCCCCl
inactive: [1]

CN(C)c1ccc(N=O)cc1
active: [17] 83.8 µM and 86.6 µM | [1] 86.9 µM
inactive: [1]
